The sample as a whole holds a higher share of hits than the screen did.
Pf Dd2 inh: Plasmodium falciparum Dd2 growth inhibition; P. falciparum Dd2 growth, SYBR Green, 72 h; Potency, µM (highest dose often 28.9 µM), actives largely listed as inhibitors; hit rate 4.3% among 120,000; AID 1347417; active means well fitted inhibition curve with a large enough effect; further: nearly all actives have a fitted effect of over 65% in size
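Infected erythrocytes (Dd2, 0.3% parasitemia, 2.5% hematocrit final) are added to compound in RPMI-1640/Albumax II medium, grown 72 h at 37C in low oxygen, then lysed with saponin/Triton-X containing SYBR Green and read by fluorescence.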
Hits are given with their value; n = inactive; ! = a repeat was not active; [ ] = dose if it differs, or a comment.

SMILES | Pf Dd2 inh
CCN(C(=O)c1cc2c(=O)oc3ccc(C)cc3c2s1)c1cc(OC)ccc1OC | n
CC(=O)NC1(C)CCN(c2cccc(C(F)(F)F)c2)CC1 | n
Cc1ccncc1-c1c(C)nn2c1N(Cc1cccc(O)c1)CCC2 | n
O=C(Nc1ccc(-c2nnc3n2CCCC3)cc1)C1CC1 | n
Cc1ccc(C(=O)N2CC3(C2)C(=O)Nc2ccccc23)cc1 | n
Cc1nc(N2CCN(C(=O)Cc3ccc(Cl)cc3)CC2)cc(C(F)(F)F)n1 | 4µM
Cc1cccc(OCC(=O)N2C[C@@H](CO)[C@H](c3ccncc3)C2)c1 | n
O=C1c2cnc(-c3ccc(Oc4ccccc4)cc3)nc2OCCN1CC1CC1 | 2.8µM
CC(C)NC(=O)[C@@H]1C[C@H](N)CN1S(=O)(=O)c1cccc2nsnc12 | n
COc1ncc(-c2cc3c(nc2OC)nc(CCc2ccccc2)n3C)cn1 | 7.9µM
CCC1Oc2ccc(NC(=O)CC(C)(C)C)cc2CN(Cc2ccc(F)cc2)C1=O (configuration not stated) | n
COc1ccc(-c2ccnc(N[C@H]3CO[C@H]4[C@@H]3OC[C@H]4OC(=O)Nc3cccc(OC)c3)n2)cc1 | n
Cc1nc(N2CCC(NC(=O)C3CCC3)CC2)cc(C(F)(F)F)n1 | n
COCCn1c(C)nnc1-c1cc(-c2cccc(O)c2)ccn1 | n
COc1ccc(N2CCN(c3nc(C(=O)NC4CC4)cs3)CC2)cc1 | n
O=C(NCCc1cccc(Oc2ccccc2)c1)[C@H]1CCC[C@H](O)C1 | n
Cc1cc(F)ccc1NC(=O)c1csc2c1CCC(C)C2 (configuration not stated) | 4.5µM
COc1ccc(-c2cc3c(nc2OC)nc(CC2CC2)n3C)cc1 | n
CN(C)c1ccc(-c2nc3cnccn3c2Nc2cccc(C(F)(F)F)c2)cc1 | 8.91µM
Cc1nn(C)c(C)c1C(=O)N[C@@H]1CN(S(C)(=O)=O)C[C@H]1CN(C)C | n
COc1ccc(S(=O)(=O)N2CCCC(Cn3c(C4CC4)nc4cccnc43)C2)cc1 (configuration not stated) | n
CC(C(=O)NC1CCN(c2cnn(C)c(=O)c2)CC1)c1ccccc1 (configuration not stated) | n
Cc1ccc(C2Cn3nnc(-c4noc(COc5ccccc5)n4)c3CO2)cc1 (configuration not stated) | n
CCN(CC)C(=O)N1CCC(Oc2ccc(-c3noc(COC)n3)cc2)C1 (configuration not stated) | n[5.79 µM]
CC(C)c1nc2c(c(-c3ccc(O)cc3)n1)CN(C(=O)c1ccccc1F)CC2 | n
SMILES | Pf Dd2 inh
Cc1cc(CN2CCCC23CCN(c2nc4ccccc4o2)CC3)on1 | n
CC(=O)N1CCc2nn(CC(=O)Nc3cccc(C)c3)c(=O)cc2C1 | n
CC(C)(C)OC(=O)N1CCC(c2c(C(=O)N3CCN(c4ccccn4)CC3)cnn2-c2ccccc2)CC1 | n
Cc1ccc2nc(-c3ccc(O)cc3)c(Nc3ccc4c(c3)OCCO4)n2c1 | n
CCOc1cc(-c2nnc(SCC(=O)NCc3ccc(C)cc3)nc2-c2ccc(OC)c(OCC)c2)ccc1OC | n
CCCC(C)N1CC2(CCN(C(=O)c3c(CC)noc3C)CC2)OC1=O (configuration not stated) | n
O=C(NCCn1cc(SCc2ccccc2)c2ccccc21)c1cccs1 | n
COCc1nc(C2CCCN(C(=O)c3ccc(C)cc3)C2)no1 (configuration not stated) | n
C[C@@H]1C(=O)O[C@H]2[C@H]1CC[C@@]1(C)Cc3sc(NC(=O)Nc4ccc(Oc5ccccc5)cc4)nc3[C@@H](C)[C@H]21 | 11µM
CN1CCC(N[C@H]2C[C@@H](Cc3cc(-c4ccccc4)on3)C2(C)C)CC1 | 3.98µM
O=C(CC(c1ccccc1)c1ccccc1Cl)N1CCOCC1 (configuration not stated) | n
COC[C@@H]1CNC[C@H]1c1ccccn1 | n
C=CCOC(=O)Nc1nc2c(s1)C[C@@H]1[C@](C)(CO)[C@H](O)CC[C@@]1(C)[C@@H]2CC(=O)NCCN1CCOCC1 | n
CCC1=Nc2cc(C(=O)NCCC(C)C)ccc2Sc2ccc(Br)cc21 | 13µM
Cn1nnnc1C1CCCN(C(=O)c2ccc(F)cc2)C1 (configuration not stated) | n
CCOc1ccc(CN2CCc3nn(C)c(=O)n3CC2)cc1OC | n
CN(Cc1ccc(F)cc1)CC1CCCCC1 | n
O=C1CCN(C(=O)c2ccco2)CCCC(C(=O)NCc2ccccc2)CCN1 (configuration not stated) | n
COc1ccccc1C(=O)Nc1ccc(C(O)[C@H]2COCC(=O)N2)cc1 (some centres not stated) | n
CCCCCn1c(=O)[nH]c2cc(C(=O)N3CCN(c4ccccc4F)CC3)ccc2c1=O | n
O=C1N(CCc2ccccc2)c2ccccc2C12CCN([S+](=O)([O-])c1cccs1)C2 (configuration not stated) | 7.9µM!
O=C(NCc1ccccc1)c1ccc(CN2C(=O)NC3(CCS(=O)(=O)CC3)C2=O)cc1 | n
CN(C)c1cccc(Oc2nnnn2[C@H]2CO[C@H]3[C@@H]2OC[C@@H]3NC(=S)Nc2cccc(C#N)c2)c1 | n
Cc1cc(C)cc(S(=O)(=O)c2cn(C)c3cc(N4CCCC4)c(F)cc3c2=O)c1 | n
CN1C(=O)C2(CCN(C(=O)c3cccc(F)c3)C2)c2ccccc21 (configuration not stated) | n
SMILES | Pf Dd2 inh
CN(C)c1ccc(CN2CC[C@H](c3nc4cc(Cl)ccc4o3)C2)cc1 | n
FC(F)(F)c1cccc(N2CCN(Cc3nnc(-c4ccccc4)o3)CC2)c1 | n
CCCCn1cc(S(=O)(=O)c2ccc(OC)cc2)c(=O)c2cc(CC)ccc21 | n
Cc1ccc(NC(=O)N2CCC(CCNC(=O)C3CCC3)CC2)cc1F | n
Cc1cc(CNC(=O)c2cccc(F)c2F)c2[nH]c(C)c(C)c2c1 | 10µM
O=C(NCCc1ccccc1)c1ccc(Cn2c(SCc3ccc(F)cc3)nc3cccnc32)cc1 | n
O=C(COc1ccc(F)cc1)N1CCC(n2cc(-c3nc(C4CC4)no3)nn2)C1 (configuration not stated) | 5.6µM
CC1CCCCN1Cc1nnc2cc(-c3nc(-c4ccccc4)no3)ccn12 (configuration not stated) | n
Fc1ccc(-c2ccc3ncc(Nc4ncccn4)n3n2)cc1 | n
CCS(=O)(=O)N1CCCC(Cc2ncc(C)n2C(C)C)C1 (configuration not stated) | n
COc1ccccc1-c1nnc2n1C(C(=O)NCCc1ccc(Cl)cc1)CC2 (configuration not stated) | 1.8µM
Cc1nc2cc(C(=O)NC3CCCCCC3)ccc2n1-c1ccc(Br)cc1 | n
CN1CCCC1c1nc(C2CN(C(=O)CCc3nc4ccccc4[nH]3)C2)no1 (configuration not stated) | n
O=C(c1ccco1)N(Cc1cccnc1)c1nc2c(F)cccc2s1 | n
COC(=O)CNC(=O)c1nc(C(C)(C)C)c2ccccn12 | n
O=c1n(-c2ccc(Cl)cc2)nc2n1CCN(Cc1ccc(C(F)(F)F)cc1)C2 | n
COc1ccc(-c2noc(-c3cccn3CC(=O)N3CCN(c4ccc(F)cc4)CC3)n2)cc1F | n

Bioassay records: PubChem BioAssay, National Center for Advancing Translational Sciences (NCATS)
